{"source": "PubChem BioAssay AID1508600", "about": "(Functional Genomics Laboratory (NCATS/FGL), 2020)", "note": "Hit rate of the full screen: of about 53,000 sequences, about 3,700 (7%) were called active.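 The calls were made as follows: active = gene knockdowns whose robust z-score for IL-1 alpha signal is at least 2 or at most -2, so actives lie on both sides; inactive = the rest.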 This excerpt belongs to a sample that is enriched for actives.", "data": [{"assay": "Components of the Cytosolic LPS Sensing Pathway: Gene Identification via Genome-wide siRNA Screen;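 also: robust z of the log signal after scaling to non-targeting control siRNA wells of the plate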", "settings": "RAW264.7 macrophages, IL-1a HTRF, actives lie on both sides, screened at 100 nM (by protocol), cells primed 5 h with Pam3CSK4 first", "procedure,_shortened": "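RAW264.7 mouse macrophages reverse-transfected with single siRNAs (100 nM final) for 48h, primed with Pam3CSK4 for 5 hours, then transfected with LipidA for 24 hour. Supernatant IL-1a read by HTRF; values normalized to negative-control median, log-transformed robust z-scores.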", "values": [{"sequence": "GGACACCAUCAAUUGAUUATT against Wdr27", "z-score": "-0.127 (inactive)"}, {"sequence": "GGAUUUAAGUGCCCGGUAUTT against Znrf2", "z-score": "1.34 (inactive)"}, {"sequence": "GGUGUAUUGAGCUAAACAUTT against Rnft2", "z-score": "-0.344 (inactive)"}, {"sequence": "GGAAGAUCAUAAUGGACAGTT against Pcsk9", "z-score": "6.01 (active)"}, {"sequence": "GGGAAGAAAUAUGUUAGAUTT against Pip4p2", "z-score": "0.92 (inactive)"}, {"sequence": "GCCAAUUGGACCUUAGAAATT against Nup107", "z-score": "-2.58 (active)"}, {"sequence": "GGUUUCUGGCUUUCCGUAGTT against Erf", "z-score": "-0.0549 (inactive)"}, {"sequence": "GGCUUCCUCCACUCUUUCCTT against Rhbg", "z-score": "-1.81 (inactive)"}, {"sequence": "AUCUUUCAGUCACACGACCTT against A730085E03Rik", "z-score": "-0.942 (inactive)"}, {"sequence": "GGUGAAGUUGAAUGGAAGUTT against Crebzf", "z-score": "-0.9 (inactive)"}, {"sequence": "GGACUCAUGUUCAACACAGTT against Dimt1", "z-score": "-0.87 (inactive)"}, {"sequence": "GGAGAAUCUUCAACACUGGTT against Adprh", "z-score": "-0.951 (inactive)"}, {"sequence": "GGCCAUCAGUAUCAGCAAATT against Hip1r", "z-score": "0.547 (inactive)"}, {"sequence": "CGUUGGAUCUUGAUAAAACTT against Lpar2", "z-score": "0.179 (inactive)"}, {"sequence": "CCUAAAUCCUGCUAGGCGUTT against Cbln1", "z-score": "-1.03 (inactive)"}, {"sequence": "GCAAAAAGGCAGUAUUCUATT against Atp23", "z-score": "0.449 (inactive)"}, {"sequence": "GGCAUCAACAGAAUAACCATT against Tomm34", "z-score": "-1.31 (inactive)"}, {"sequence": "GGAUGAAACGGGUGCCUAUTT against Kctd5", "z-score": "3.33 (active)"}, {"sequence": "GGGUUUGGUCGUAAACAGCTT against Limd2", "z-score": "-1.06 (inactive)"}, {"sequence": "CGUGAAAUAGAUGAUACCUTT against Cdc5l", "z-score": "0.625 (inactive)"}, {"sequence": "GGUUUAUUGUAAUGGCUAATT against Olfr1271", "z-score": "0.452 (inactive)"}, {"sequence": "CCAAAUUGCUGACUUAUUCTT against Ccna2", "z-score": "0.794 (inactive)"}, {"sequence": "GCGGCGCAUGACUGAAAGATT against Chd8", "z-score": "0.86 (inactive)"}, {"sequence": "GGAACAAGUACAUACUUAUTT against Frs2", "z-score": "2.09 (active)"}, {"sequence": "GGCCCUUUGAGUCGUUCCUTT against Batf3", "z-score": "2.6 (active)"}, {"sequence": "GGAUUUCAUCUGGUACCUGTT against Ceacam19", "z-score": "-0.0176 (inactive)"}, {"sequence": "GGAAAUCUCAGAAAUCAAATT against Pmf1", "z-score": "-1.15 (inactive)"}, {"sequence": "GCUAAGACACGAUAAACUUTT against Yes1", "z-score": "1.34 (inactive)"}, {"sequence": "GGACAGUGGAAGGAAUCCATT against 2310033P09Rik", "z-score": "-2.91 (active)"}, {"sequence": "GGUCCUGGAAUCUCAAAAUTT against Entpd1", "z-score": "-0.506 (inactive)"}, {"sequence": "GGACUUGAUUGAAGUCAUATT against Tmem132d", "z-score": "0.242 (inactive)"}, {"sequence": "GGCACGAUACUUAUUUGAATT against Nudt13", "z-score": "-1.43 (inactive)"}, {"sequence": "GGUCAUAGAGACAGACUACTT against Lcn12", "z-score": "-0.378 (inactive)"}, {"sequence": "CCUGACGAUCAAAUCACUGTT against Mvb12a", "z-score": "0.0387 (inactive)"}, {"sequence": "CGGAUACAAUUUCUGACCGTT against Zdhhc23", "z-score": "-0.163 (inactive)"}, {"sequence": "GGUCCAUUGGGAGUUUGAGTT against Slc2a6", "z-score": "3.14 (active)"}, {"sequence": "GGAUGAUAUCGGAGCCUGCTT against Clec4g", "z-score": "0.392 (inactive)"}, {"sequence": "GGAAAUAGAGGAAAGAGAATT against Rbm17", "z-score": "-0.235 (inactive)"}, {"sequence": "GGUGAUCACUCUCUCUGAATT against Olfr187", "z-score": "-0.975 (inactive)"}, {"sequence": "GGUGCUGAAGAUGCUGACGTT against Zfp503", "z-score": "-1.46 (inactive)"}, {"sequence": "GGAUGAAGAACUGACUCCGTT against Mboat2", "z-score": "-0.108 (inactive)"}, {"sequence": "GGGAUAAUGCAUGUGAAAATT against Pdk3", "z-score": "-0.292 (inactive)"}, {"sequence": "GGAGUUUAUGAGGAACUCGTT against Zwint", "z-score": "-0.0598 (inactive)"}, {"sequence": "CCUAUGUUUUAGCAAGCAGTT against Acyp2", "z-score": "0.758 (inactive)"}, {"sequence": "GGAAUUAUGAACAAAUUGCTT against H2-M9", "z-score": "0.702 (inactive)"}, {"sequence": "GGUUUUUCAGCUUUGGAACTT against Decr1", "z-score": "-0.822 (inactive)"}, {"sequence": "GGUUUGAAUGAAUUCAAGGTT against 6030452D12Rik", "z-score": "0.785 (inactive)"}, {"sequence": "GCUACUUAAGGGUUUGGAUTT against Pcdhb3", "z-score": "4.67 (active)"}, {"sequence": "GCCCAACGUGGUGUACAUUTT against Gask1b", "z-score": "4.04 (active)"}, {"sequence": "GGUCUUCCAGAACAAUUACTT against Prtn3", "z-score": "0.439 (inactive)"}, {"sequence": "GCACAUGUCUGUGAUUCAATT against St8sia1", "z-score": "-0.166 (inactive)"}, {"sequence": "GGUAAUACAACUGAGAACUTT against Zfp2", "z-score": "0.39 (inactive)"}, {"sequence": "GGUGUACUCUGUUCCCAUGTT against Psmb6", "z-score": "-1.54 (inactive)"}, {"sequence": "GGGUACCUGUGGUUUUUGUTT against Hdhd5", "z-score": "-0.481 (inactive)"}, {"sequence": "GGAAAAGCAGACUUGCACCTT against Npm2", "z-score": "0.228 (inactive)"}, {"sequence": "GCAACACAAACACUGGCUATT against D930020B18Rik", "z-score": "-1.57 (inactive)"}, {"sequence": "GGGAGAUGCAACAACAAGATT against Epx", "z-score": "-0.847 (inactive)"}, {"sequence": "GCUAUUAGGAAAUGAAAGATT against Ncald", "z-score": "0.384 (inactive)"}, {"sequence": "GGUUUUAAAGGCCAUAUUGTT against Msmo1", "z-score": "-1.72 (inactive)"}, {"sequence": "AACGUAAUUAGCGUGAAUUTT against Cyp2j11", "z-score": "0.337 (inactive)"}, {"sequence": "CGACAAGCUGUACCUCUACTT against Rfx5", "z-score": "3.41 (active)"}, {"sequence": "GGCUCAAAGAAUAUGCCAATT against Rad54b", "z-score": "0.99 (inactive)"}, {"sequence": "GGCCUAUCUGACCUACACCTT against Wnt8a", "z-score": "-0.271 (inactive)"}, {"sequence": "GCCUGGAAUCUCUUCAUGUTT against Pde3a", "z-score": "0.679 (inactive)"}, {"sequence": "GGUUACUCCUUUUUCAAUGTT against Elf5", "z-score": "-0.636 (inactive)"}, {"sequence": "GGACAAAAGCAAAGAAAAGTT against R3hdm2", "z-score": "-0.822 (inactive)"}, {"sequence": "CCUCUUCUUGUUUCAAGGGTT against Piezo2", "z-score": "0.062 (inactive)"}, {"sequence": "CGAGAAGGAUAUAAUUGUUTT against Klhl18", "z-score": "0.449 (inactive)"}, {"sequence": "UUCAUGUAGGUCUACUAUUTT against Olfr203", "z-score": "-0.104 (inactive)"}, {"sequence": "GGUACAAGACUGUCAUGUGTT against Mrpl3", "z-score": "0.356 (inactive)"}, {"sequence": "CGAGCUGGAUCUGUUUAGATT against Nsmce1", "z-score": "0.357 (inactive)"}, {"sequence": "GGGUGAAUUUUGUUUUUGUTT against Kcnj14", "z-score": "3.05 (active)"}, {"sequence": "GGCAGCAGCACUGAUUACUTT against Gjc2", "z-score": "-2.17 (active)"}, {"sequence": "GCUCUGCCUUCAGAUGACGTT against Olfr173", "z-score": "-0.26 (inactive)"}, {"sequence": "CGAUCCAUGUUGUAAGCGCTT against Adam39", "z-score": "0.347 (inactive)"}, {"sequence": "GCCAUUCACUUAAUUCAGUTT against H2ac8", "z-score": "-1.32 (inactive)"}, {"sequence": "GGAAAGAUUUAUUUUGACGTT against Vnn3", "z-score": "0.286 (inactive)"}, {"sequence": "CCACAUGUCACAUCUUUUCTT against Mrpl47", "z-score": "0.16 (inactive)"}, {"sequence": "GGAUUUCGAGAUAACUAUGTT against Tbr1", "z-score": "-0.0186 (inactive)"}, {"sequence": "GCUUGAUAUAGUAUCCUUUTT against Prpf38b", "z-score": "-2.05 (active)"}, {"sequence": "GGAAACAAGGAAGCAAUUATT against Psmd1", "z-score": "-3.01 (active)"}, {"sequence": "GCACUAAGCUUUAUUCAUCTT against Mast2", "z-score": "-0.0104 (inactive)"}, {"sequence": "CCUGAAAACCAUGCAAUACTT against Tas2r125", "z-score": "-2.37 (active)"}, {"sequence": "GGAAGGAAAUGUGUGAAAUTT against 4930555G01Rik", "z-score": "-0.194 (inactive)"}, {"sequence": "GGGCAAGAAAGGUGUUUUGTT against Prdx5", "z-score": "0.432 (inactive)"}, {"sequence": "GGAGGUUGUGAUCUUGAAATT against Tbc1d23", "z-score": "-0.000244 (inactive)"}, {"sequence": "GGAUAUGCUCAGAGGUUUUTT against Pex11g", "z-score": "2.2 (active)"}, {"sequence": "GGGACCAGAGGAAACAGAATT against Tnfsf13b", "z-score": "-2.21 (active)"}, {"sequence": "GCGGUCAAAUGCAACAAACTT against Fabp5", "z-score": "-0.33 (inactive)"}, {"sequence": "GGAACUUACAUGAAUUCCATT against Slco1a4", "z-score": "-0.229 (inactive)"}, {"sequence": "CGGAAAUGUAAGUACUUUATT against Taf13", "z-score": "2.25 (active)"}, {"sequence": "GGCUUUUAGCUACCUUGUGTT against AW209491", "z-score": "-0.704 (inactive)"}, {"sequence": "GGAAUGGAGUUUGGUUUUGTT against Extl1", "z-score": "2.67 (active)"}, {"sequence": "GGACAAAACGUGCAAUAUGTT against Pkdcc", "z-score": "-0.188 (inactive)"}, {"sequence": "GGAGUUCACCAGCUACCAATT against Myoz3", "z-score": "-0.537 (inactive)"}, {"sequence": "GGUCACCAGUACCUAUGGATT against Bricd5", "z-score": "-2.17 (active)"}, {"sequence": "CCUAGUAGCCGAGAAACAUTT against Olfr1137", "z-score": "-0.705 (inactive)"}, {"sequence": "GGAUUUAGCCAUGGAUUUCTT against Zfp473", "z-score": "-1.17 (inactive)"}, {"sequence": "CCACUAAUUACAGUAACAUTT against Akr1c20", "z-score": "-1.11 (inactive)"}, {"sequence": "CGAGGAUGACUUGAUGACCTT against Ajm1", "z-score": "-2.18 (active)"}, {"sequence": "CCAUGGUUACCGUGUACUATT against Olfr1513", "z-score": "-0.312 (inactive)"}, {"sequence": "GCUAACUGCACUCCGAGAUTT against Asap1", "z-score": "-0.266 (inactive)"}, {"sequence": "GGAAAUGCUACUGCUUGGATT against 1700030K09Rik", "z-score": "1.2 (inactive)"}, {"sequence": "GCAGAUCAGUUGGUACAAGTT against Acss3", "z-score": "0.0616 (inactive)"}, {"sequence": "GGAGGUAAAGGAAAACUCUTT against Fmo1", "z-score": "0.27 (inactive)"}, {"sequence": "CCUGAUCCUCAGUUUGGUGTT against Prl", "z-score": "0.129 (inactive)"}, {"sequence": "CCCAGCUCUGUUUAAUGAUTT against Klf8", "z-score": "-0.449 (inactive)"}]}]}
